Test [1] can be described thus: ATG_TCF_b_cat_CIS: Attagene CIS-FACTORIAL HepG2 Assay for human T-Cell-Factor with beta-catenin (TCF/b-cat) (AID 2282965). To be noted: HepG2 TCF/beta-catenin cis-reporter transcription, actives raise or lower the signal. Put shortly:
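Measured: reporter mRNA in HepG2 transiently transfected with cis-promoter reporter units, 24 h after chemical addition. Fitting was bidirectional, DMSO as negative control.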

Test [2] is described as follows: ATG_TAL_CIS: Attagene CIS-FACTORIAL HepG2 Assay for human TAL Basal Promoter (AID 2282966).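 Also: background control endpoint measuring basal TAL promoter reporter mRNA not a specific factor.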 To be noted: HepG2 Attagene cis-factorial TAL promoter reporter; actives raise or lower the signal. In short, it runs like this: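 Readout: reporter mRNA, fluorescence by CE. System: HepG2, transient multi-reporter transfection, endogenous TF activity. Exposure: 24 h. Analysis: bidirectional, DMSO-normalized; background control.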

Test [3] is described as follows: ATG_TGFb_CIS: Attagene CIS-FACTORIAL HepG2 Assay for human Transforming Growth Factor (TGF) (AID 2282967). To be noted: HepG2 Attagene CIS TGFb reporter, mRNA transcription; actives raise or lower the signal. Put shortly:
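Bidirectional fitting relative to DMSO gave the endpoint. Underlying data: reporter mRNA from HepG2 cells carrying transiently transfected cis-regulated reporter constructs, harvested 24 h after dosing and analyzed by RT-PCR and capillary electrophoresis.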

Test [4] is described as follows: ATG_VDRE_CIS: Attagene CIS-FACTORIAL HepG2 Assay for human Vitamin D Receptor Element (VDRE) (AID 2282968). To be noted: HepG2 VDRE cis-reporter transcription, actives raise or lower the signal. In short, it runs like this: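 Reporter mRNA induction, quantified by capillary electrophoresis of fluorescently labelled RT-PCR products, was read 24 h after dosing HepG2 cells carrying transiently transfected cis-regulated reporter units; gain or loss relative to DMSO.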

Test [5] addresses Nuclear receptor subfamily 1 group I member 3 (Homo sapiens) (UniProt Q14994). Description: ATG_CAR_TRANS: Attagene TRANS-FACTORIAL HepG2 Assay for human Constitutive Androstane Receptor (CAR) (AID 2282969; active = hit-call score of the fitted dose curve at least 0.9, where 1 is the maximum;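 also: activators raise reporter mRNA above DMSO so AC50 marks induction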). To be noted: HepG2 Attagene TRANS-FACTORIAL CAR reporter. In short, it runs like this: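 Readout is reporter mRNA induction, quantified by fluorescent primer extension and capillary electrophoresis after RT-PCR. Cells were HepG2 transiently carrying chimeric NR-Gal4 constructs with GAL4-UAS reporters, treated for 24 h; activity scored upward from DMSO.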

Test [6] concerns the target Estrogen receptor (Homo sapiens) (UniProt P03372). Briefly: ATG_ERa_TRANS: Attagene TRANS-FACTORIAL HepG2 Assay for human Estrogen Receptor alpha (ERa) (AID 2282970; active = hit-call score of the fitted dose curve at least 0.9, where 1 is the maximum). To be noted: HepG2 Attagene TRANS ERa GAL4 reporter, mRNA. In short, it runs like this: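 Transactivation via ERa-Gal4 chimera in HepG2; 24 hour incubation; reporter mRNA detected by fluorescence RT-PCR and capillary electrophoresis.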

Test [7] has as its target Steroid hormone receptor ERR1 (Homo sapiens) (UniProt P11474). Briefly: ATG_ERRa_TRANS: Attagene TRANS-FACTORIAL HepG2 Assay for human Estrogen-Related Receptor alpha (ERRa) (AID 2282971; active = hit-call score of the fitted dose curve at least 0.9, where 1 is the maximum). To be noted: HepG2 Attagene TRANS reporter, ERRa transactivation. In short, it runs like this: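 HepG2 cells were transiently transfected with multiple GAL4-UAS reporter units, then dosed with compound for 24 h. Total RNA was reverse-transcribed, reporter cDNA PCR-amplified and fluorescently labelled, and fragments resolved by capillary electrophoresis; induction was compared with DMSO.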

Test [8] concerns the target X-box-binding protein 1 (Homo sapiens) (UniProt P17861). Description: ATG_Xbp1_CIS: Attagene CIS-FACTORIAL HepG2 Assay for human X-box Binding Protein 1 (XBP1) (AID 2282972). To be noted: HepG2 XBP1 cis-element reporter, Attagene multiplex; actives raise or lower the signal. Put shortly:
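HepG2, transient MRTU transfection (cis-promoter driven), 24 h compound exposure. Total RNA → oligo(dT) RT → PCR → 6-FAM labeling → HpaI cut → CE. Bidirectional fit vs DMSO.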

Test [9] in a line: ATG_M_19_TRANS: Attagene TRANS-FACTORIAL HepG2 Assay for M19 Transcription Factor (Internal Marker) (AID 2282974; active = hit-call score of the fitted dose curve at least 0.9, where 1 is the maximum). To be noted: HepG2 Attagene TRANS-FACTORIAL M19 internal marker reporter. In short, it runs like this:
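24 h chemical exposure of transiently transfected HepG2 (MRTU library). RNA → oligo(dT) RT → PCR → 6-FAM labelling → HpaI cut → CE fluorescence. Positive-direction fit vs DMSO baseline; background internal-marker readout.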

The nature of test [10]: ATG_GAL4_TRANS: Attagene TRANS-FACTORIAL HepG2 Assay for GAL4 (Internal Marker) (AID 2282976; active = hit-call score of the fitted dose curve at least 0.9, where 1 is the maximum). To be noted: HepG2 Attagene TRANS GAL4 internal marker reporter. Put shortly: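 Fluorescence from capillary electrophoresis of labelled RT-PCR products quantifies reporter mRNA induction after 24 h dosing of HepG2 cells carrying transfected GAL4-UAS reporter transcription units. Vehicle DMSO serves as baseline.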

For 24 molecules, outcome and AC50 results are on record in PubChem BioAssay (EPA / NIEHS).

Where “and” joins values, the source holds several entries; their conditions need not be identical. Equal values may be shown once. Results filed as inconclusive are left out. Some compounds were tested as several samples or in several runs, with calls that do not always agree. Calls of active or inactive are those of the source. The calls were made as follows, unless noted: active = hit-call score of the fitted dose curve at least 0.9, where 1 is the maximum; inactive = score below 0.9.

Sequence of X-box-binding protein 1 (Homo sapiens) (P17861 whole entry, looked up): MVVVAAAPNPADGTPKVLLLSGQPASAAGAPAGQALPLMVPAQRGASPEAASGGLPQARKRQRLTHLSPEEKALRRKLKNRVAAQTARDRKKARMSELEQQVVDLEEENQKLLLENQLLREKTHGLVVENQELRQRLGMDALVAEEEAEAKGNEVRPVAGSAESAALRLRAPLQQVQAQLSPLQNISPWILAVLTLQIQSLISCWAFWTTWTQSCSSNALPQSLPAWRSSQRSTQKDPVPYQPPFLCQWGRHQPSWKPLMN
Sequence of Estrogen receptor (Homo sapiens) (P03372 whole entry, looked up, the tested form may be a part): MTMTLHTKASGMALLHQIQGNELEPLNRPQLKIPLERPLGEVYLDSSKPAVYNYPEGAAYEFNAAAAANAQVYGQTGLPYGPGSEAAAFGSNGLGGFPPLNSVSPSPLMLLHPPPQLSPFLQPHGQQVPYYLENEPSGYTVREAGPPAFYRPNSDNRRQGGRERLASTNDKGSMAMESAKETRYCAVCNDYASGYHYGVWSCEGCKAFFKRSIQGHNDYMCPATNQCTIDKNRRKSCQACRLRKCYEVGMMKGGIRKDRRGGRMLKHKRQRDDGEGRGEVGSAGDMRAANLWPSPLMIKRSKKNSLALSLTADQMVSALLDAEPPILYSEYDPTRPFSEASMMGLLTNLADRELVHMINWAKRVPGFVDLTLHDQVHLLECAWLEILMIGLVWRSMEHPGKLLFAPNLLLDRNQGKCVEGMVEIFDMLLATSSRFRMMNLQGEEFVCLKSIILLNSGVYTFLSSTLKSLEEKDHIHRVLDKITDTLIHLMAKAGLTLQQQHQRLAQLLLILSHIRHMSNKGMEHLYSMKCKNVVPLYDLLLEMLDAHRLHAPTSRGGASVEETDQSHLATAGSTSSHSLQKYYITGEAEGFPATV
Sequence of Steroid hormone receptor ERR1 (Homo sapiens) (P11474 whole entry, looked up, the tested form may be a part): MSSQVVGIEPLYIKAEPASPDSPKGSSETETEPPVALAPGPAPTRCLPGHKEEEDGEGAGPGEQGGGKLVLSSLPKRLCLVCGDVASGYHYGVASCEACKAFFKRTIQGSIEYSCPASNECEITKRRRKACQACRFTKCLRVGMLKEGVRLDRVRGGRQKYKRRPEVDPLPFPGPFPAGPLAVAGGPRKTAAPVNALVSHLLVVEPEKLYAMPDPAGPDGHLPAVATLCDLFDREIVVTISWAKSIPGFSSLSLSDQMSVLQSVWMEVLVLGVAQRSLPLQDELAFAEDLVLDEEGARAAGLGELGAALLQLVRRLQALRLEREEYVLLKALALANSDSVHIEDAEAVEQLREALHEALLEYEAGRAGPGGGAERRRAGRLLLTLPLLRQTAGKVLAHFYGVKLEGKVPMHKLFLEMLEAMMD
Sequence of Nuclear receptor subfamily 1 group I member 3 (Homo sapiens) (Q14994 whole entry, looked up, the tested form may be a part): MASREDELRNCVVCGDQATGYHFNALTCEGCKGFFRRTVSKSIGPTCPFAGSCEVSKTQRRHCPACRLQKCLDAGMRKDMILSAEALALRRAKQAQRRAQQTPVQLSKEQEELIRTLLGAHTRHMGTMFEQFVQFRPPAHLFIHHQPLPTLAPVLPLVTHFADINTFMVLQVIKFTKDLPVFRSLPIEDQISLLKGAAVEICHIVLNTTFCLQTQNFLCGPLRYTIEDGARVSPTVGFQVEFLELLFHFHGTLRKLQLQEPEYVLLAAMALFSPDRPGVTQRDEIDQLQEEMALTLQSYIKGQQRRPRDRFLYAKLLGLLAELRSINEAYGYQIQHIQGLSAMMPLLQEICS

For the molecule `CCCCCCCCC(F)(F)C(F)(F)C(F)(F)C(F)(F)C(F)(F)C(F)(F)F`, the call in [1], in [2], in test [3], in test [4], in test [5] and in test [6] was inactive. For the same molecule, the call in test [7], in test [8], in [9] and in [10] was inactive.

Regarding `CCCCCCCCCCCCCCCC[N+](C)(C)Cc1ccccc1`, the call in test [1], in [2], in test [3], in test [4], in test [5] and in test [6] was inactive. For the same molecule, the molecule was called inactive in [7] and in [8].

One may read the AC50 as the concentration at which the activity in the assay is half-maximal. `O=C(O)C(F)(F)C(F)(F)C(F)(F)C(F)(F)C(F)(F)C(F)(F)C(F)(F)C(F)(F)Cl`: the AC50 in test [1] is 50 µM (active); in test [2] it was 50 µM (active); in test [3] it was 74.7 µM (active) and 82.8 µM (active); in test [4], 49.3 µM (active) and 67.4 µM (active); in test [6], 27.2 µM (active) and 31.4 µM (active); in [8] it was 58.7 µM (active) and 50 µM (active). Moreover, the molecule was classed as inactive in [2] and in test [9].

As to `O=C(O)C(F)(F)C(F)(F)C(F)(F)C(F)(F)C(F)(F)C(F)(F)C(F)(F)C(F)(F)C(F)(F)C(F)F`, the molecule was classed as inactive in [1], in test [2], in test [3], in test [4], in test [5] and in test [7]. Also, the molecule was classed as inactive in [8] and in test [10]. For the same molecule, the half-maximal activity concentration (AC50) in [6] is 24.6 µM (active).

As for `FC(F)(F)C(F)(F)C(F)(F)C(F)(F)C(F)(F)C(F)(F)C(F)(F)Br`, the outcome in test [1], in test [2], in test [3], in [4], in test [5] and in [6] was inactive. In addition, the molecule was classed as inactive in [7], in [8], in test [9] and in [10].

Take `c1ccc(-c2ccccc2-c2ccccc2)cc1`: the result in test [1], in [2], in test [3], in [4], in test [5] and in test [8] was inactive. Also, in test [9], the molecule was called inactive. The AC50 in [6] was 2.75 µM (active).

As to `CCc1c(Br)c(Br)c(Br)c(Br)c1Br`, the molecule was called inactive in test [1], in test [2], in test [3], in test [4], in [5] and in [6].

As to `CCCCCCOC(=O)c1ccccc1O`, the molecule was classed as inactive in test [1], in [2], in test [3], in test [4], in test [5] and in test [8]. In addition, the outcome in test [9] was inactive. The AC50 in [6] was 92.5 µM (active).

As for `CCc1ccc(C(c2ccc(CC)cc2)C(Cl)Cl)cc1`, the molecule was called inactive in [1], in [2], in [3], in test [5], in [8] and in test [9]. In addition, the concentration at half-maximal activity (AC50) in test [4] was 2.84 µM (active); in test [6] it was 7.49 µM (active).

Regarding `O=C(CC(=O)C(F)(F)C(F)(F)F)C(F)(F)F`, the AC50 in test [1] was 150 µM (active). The molecule was called inactive in [1], in test [2], in test [3], in [4], in test [6] and in [7]. The molecule was classed as inactive in test [8], in test [9] and in test [10].

As to `CCCCCCC(C)OC(=O)CCCCC(=O)OC(C)CCCCCC` (stereo not drawn), the outcome in [1], in test [2], in test [3], in test [4], in test [5] and in test [6] was inactive.

For `CS(C)(=O)=O`, the outcome in test [1], in test [2], in test [3], in test [4], in test [5] and in test [6] was inactive.

With `CC(=O)Nc1ccc(N=Nc2cc(C)ccc2O)cc1`, the call in test [1], in test [2], in test [5] and in [6] was inactive. Moreover, the AC50 was 11.6 µM (active) in test [3] and 13.6 µM (active) in [4].

For `C=CC/C=C/C/C=C/C/C=C/C`, the molecule was called inactive in [1], in [2], in test [3], in test [4], in test [5] and in test [6]. Further, the molecule was called inactive in test [7].

`CN(C)Cc1ccccc1O`: the result in [1], in test [2], in [3], in test [4], in [5] and in [6] was inactive. In addition, the call in test [8] and in test [9] was inactive.

On to `O=S(=O)(O)c1ccc2ccccc2c1`, for which the outcome in test [1], in [2], in test [3], in test [4], in test [6] and in test [8] was inactive. Moreover, the outcome in test [9] and in [10] was inactive. The AC50 in test [4] is 29.3 µM (active).

Turning to `CCCCCCOC(=O)c1ccccc1`, the result in [1], in [2], in test [3], in [4], in test [5] and in test [6] was inactive. Also, the outcome in test [8] and in test [9] was inactive.

Turning to `CC(CCl)OP(=O)(OC(C)CCl)OC(C)CCl` (stereo not drawn), the call in [1], in [2], in test [3], in test [4], in test [5] and in [6] was inactive. The outcome in test [7] and in [9] was inactive.

On to `FC(F)(F)C(F)(F)C(F)(F)CI`, for which the result in test [1], in test [2], in test [3], in [4], in test [5] and in [6] was inactive. In addition, the call in [7] and in [9] was inactive.

In the case of `Cc1cccc(N(C)C)c1`, the molecule was called inactive in test [1], in test [2], in [3], in test [4], in test [5] and in test [6]. The call in test [7], in [8] and in test [10] was inactive.

For `OCCCC(F)(F)C(F)(F)C(F)(F)C(F)(F)C(F)(F)C(F)(F)C(F)(F)F`, the AC50 was 33.7 µM (active) in [1]; 88.7 µM (active) in [2]; 150 µM (active) in test [4]; 13.7 µM (active) and 13.2 µM (active) in test [6]; 72.5 µM (active) and 97.8 µM (active) in [8]. In addition, the molecule was classed as inactive in test [1], in test [2], in test [3] and in [4].

Regarding `O=C(O)C(F)(F)C(F)(F)F`, the call in [1], in test [2], in [3], in test [4], in test [5] and in [6] was inactive. For the same molecule, the molecule was classed as inactive in test [7], in test [8], in test [9] and in test [10].

`COC(=O)C1CCC(C(=O)OC)CC1` (stereo not drawn): the AC50 in [1] is 55.4 µM (active). Further, the result in test [1], in test [2], in test [3], in test [4], in [6] and in test [7] was inactive. Further, the outcome in test [8] and in test [9] was inactive.

Turning to `O=S(=O)(O)C(F)(F)C(F)(F)C(F)(F)C(F)(F)C(F)(F)C(F)(F)C(F)(F)F`, the concentration at half-maximal activity (AC50) in test [1] was 78.9 µM (active); in test [3], 148 µM (active) and 81.5 µM (active); in test [6], 43.3 µM (active) and 58.7 µM (active). In addition, the call in test [1], in test [2], in [4], in test [5], in [7] and in [9] was inactive. In addition, the molecule was called inactive in [10].
